A selection: hits, their analogues and other compounds. The true share with any hit is near 12%.
SARS PLpro yeast: inhibitors of SARS-CoV papain-like protease in yeast. S. cerevisiae expressing SARS-CoV PLpro, growth rescue. Potency, µM (doses to about 32.9 µM), without a hit: at the top dose activity, positive = growth rescue, most hits filed as activators. hit rate 0.19% among 330,000. AID 485353; further: potency means the concentration at half of the fitted maximal effect; 0% is about no effect; nearly all actives have a fitted effect of over 55% in size
NS1 inh: influenza NS1 inhibition | Potency, µM (titrated, usually from 46.1 µM), for inactives: at the top dose activity, positive = more growth | hit rate 0.4% among 270,000; further: potency means the concentration at half of the fitted maximal effect; actives are rising curves; nearly all actives have a fitted effect of over 50% in size
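Compounds were scored for reversing the slow growth caused by influenza A NS1 in S. cerevisiae, measured by optical density at 600 nm. Assay medium contained 2% galactose at pH 6.0; NS1-free yeast of the same strain were the positive control.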
Shiga toxin inh: blocks Shiga toxin action in Vero cells; Vero cells, Shiga toxin protein synthesis inhibition reporter; hit rate 9.2% among 290,000; inhibition, % at 38.7 µM; in the data active means inhibition mostly above about 28%, no sharp cut-off; inactive means mostly below about 43%; further: 0% is about no effect
Cycloheximide cs: counter-screen for Shiga toxin inhibitors: cycloheximide protein synthesis inhibition. max response, %. AID 2314. cell reporter, cycloheximide protein synthesis inhibition counterscreen. hit rate 12% among 300,000; in the data active means max response mostly above about 13%, no sharp cut-off; inactive means mostly below about 14%; further: read at 38.3 µM for the half of the compounds with a filed dose; 0% is about no effect
* hit, by the source's call; u = inconclusive; x = not tested or not shown; + = active, no number. Unless noted, the call rests on the fitted dose curve.

SMILES	SARS PLpro yeast	NS1 inh	Shiga toxin inh	Cycloheximide cs
COc1cccc(-c2ccc(-c3noc(-c4ccccc4F)n3)c(OC)n2)c1	0.7%	-35.6%	24.8	2.7
CC1CCCN(C(=O)c2ccc3c(c2)OCO3)C1 (centres undefined)	1.0%	6.7%	22.2	4.4
Fc1ccccc1Cc1noc(CN2CCN(C/C=C/c3ccccc3)CC2)n1	0.6%	-2.0%	13.8	5.8
Cc1nn2cc(-c3ncc(C(F)(F)F)cc3Cl)cnc2c1Br	1.4%	x	57.4*	20.1
COC(=O)CCC(=O)c1oc2ccccc2c1N	-1.8%	-5.9%	89.1*	42.3*
Cc1occc1C(=O)NC1CCCCCCC1	-73.9%	-97.2%	60.3*	39.7*
COc1ccc(C=O)cc1CSc1nnc(COc2cccc3cccnc23)o1	-13.8%	-53.4%	-0.4	-0.7
CCOC(=O)Cn1cnc2c(cnn2-c2ccc(Cl)cc2)c1=O	1.3%	u	36.3	35.7*
O=C(O)c1cccc(N2C(=O)c3ccc(Oc4ccc(Cl)cc4)cc3C2=O)c1	-0.1%	-1.4%	25.9	19.6*
COc1ccc(S(=O)(=O)N2CCC(C(=O)Nc3nccs3)CC2)cc1	0.3%	7.7%	101.4*	41.9*
C[C@@]12CC[C@@H]3[C@H](CCC4=CC(=O)CC[C@]43C)[C@@H]1CC[C@@H]2C(=O)COS(=O)(=O)c1ccc(Br)cc1	x	-2.8%	x	x
CCCCC(=O)Nc1ccc(C(=O)N2CCCC(C(=O)OCC)C2)cc1 (centres undefined)	7.4%	u	12.9	19.8*
O=C(NC(=S)Nc1ccccc1Br)c1ccc2c(c1)OCO2	-0.5%	8.6%	60.5*	31.5*
COc1cc(OC)cc(-c2c(-c3ccc(C(C)=O)cc3)c3cc(-c4cccc5[nH]ccc45)ccc3n2C)c1	1.9%	x	x	x
CCC(C)c1c(O)nc(SCC(=O)Nc2ccccc2)[nH]c1=O (centres undefined)	13.9%	-3.6%	30.8	5.9
O=[N+]([O-])c1ccc(-c2nc(-c3ccncc3)no2)cc1	-1.4%	-43.0%	37.3*	18.3*
COc1ccc(-n2nc(C(=O)O)c3csc(N)c3c2=O)cc1	x	x	-3.6	-8.5
CN1CCN(C(=O)/C=C\c2ccc(Cl)cc2)CC1	0.0%	5.6%	1.6	-1.4
COc1ccc(/C=C(\C#N)C(=O)OCC(=O)Nc2ccc(C(C)(C)C)cc2)cc1	-0.6%	-8.9%	20.6	10.6*
CCOc1ccccc1CNC(=O)CCCn1ncn2c(cc3occc32)c1=O	-0.1%	12.1%	-2.8	-1.9
Cc1nnc(SCCOc2ccccc2)s1	-0.6%	0.8%	36.5	25.7*
Cc1ccc(CN2CCN(C(=O)C3CCCO3)CC2)cc1 (centres undefined)	2.3%	-15.4%	-8.1	0.8
CC1=CC(=C2C(=O)c3ccccc3C2=O)C=C(C)O1	2.5%	-4.3%	17.7	11.3*
O=C(/C=C/c1ccc(Cl)cc1)N1CCN(c2c(Cl)cccc2[N+](=O)[O-])CC1	-22.4%	27.6%	20.0	-4.8
COc1ccc(-c2nnc(SCc3ncc(-c4ccccc4)o3)o2)cc1	0.5%	1.3%	26.4	18.1
SMILES	SARS PLpro yeast	NS1 inh	Shiga toxin inh	Cycloheximide cs
O=C(c1cc(Cl)nc2ccccc12)N(Cc1nnc(-c2ccc(Cl)cc2)o1)C1CC1	0.7%	x	x	x
Nn1c(SCC(=O)Nc2ccc(S(N)(=O)=O)cc2)nnc1-c1ccco1	-7.2%	-6.3%	-10.0	-4.4
Cc1ccc(-c2noc(-c3cccs3)n2)cc1	3.1%	0.8%	66.9*	69.5*
COc1ccc(N2Cc3ccccc3C2)cc1Cl	0.6%	-6.0%	87.2*	22.0*
Cc1ccc(-c2cc(-c3cccs3)[nH]n2)c(O)c1	-26.6%	-119.3%	72.1*	40.9*
NS(=O)(=O)c1ccc(CNC(=O)c2cc(-c3cccnc3)nc3ccc(Br)cc23)cc1	u	2.8%	-7.5	-1.5
Cc1cccc(OCC(=O)Nc2ccc3c(c2)nc(CN2CCCCC2)n3C)c1	0.3%	-13.3%	53.2	29.1*
CCOC(=O)C1(Cc2cccc(Cl)c2)CCCN(C(=O)c2cnn(CC)c2)C1 (centres undefined)	-0.5%	-9.2%	39.5*	22.2*
CSc1ccc(Cl)c(C(=O)NNC(=O)c2csc(N3CCOCC3)n2)c1	-2.7%	x	x	x
OCC[C@@H]1C[C@H](O)[C@@H](O)[C@]2(CCc3ccccc3CO2)O1	-2.6%	-9.6%	-7.7	-1.2
O=C(/C=C/c1ccco1)NC(=S)Nc1ccccc1	-6.1%	9.5%	x	41.6*
CCCCOc1ccc(C(=O)NCC(=O)NC2CCC(C)CC2)cc1 (centres undefined)	-11.6%	x	x	x
Cn1nc(C(C)(C)C)cc1C(=O)NCc1ccc2c(c1)OCO2	0.5%	-1.8%	-3.6	-1.3
CCOc1ncccc1C(=O)Nc1ccc2c(C)cc(=O)oc2c1	u	-12.1%	11.7	-1.2
Cc1ccccc1/C(N)=N/OC(=O)/C=C/c1ccccc1	-6.2%	-160.9%	159.3*	43.6*
CCC1=NN(C(=O)c2ccc(Br)cc2)C(O)(c2ccccc2)C1 (centres undefined)	-16.4%	-12.9%	-8.6	2.1
O=C(CCCOc1ccccc1)Nc1ccncc1	3.6%	9.9%	32.6	5.5
Cc1nn(C)c(Cl)c1/C=N/OC(=O)c1ccccc1	-1.5%	-5.1%	-0.7	15.8*
COc1ccc(-c2noc(CCCc3ccccc3)n2)cc1OC	-10.5%	-41.6%	20.9	11.7*
Cc1ccccc1OCC(=O)Nc1ccncc1	u	-3.1%	39.9	1.8
Cc1cccc(C)c1NC(=O)CN(C)CC(=O)N(C)CC(=O)Nc1ccccc1Br	-0.5%	x	x	x
O=C(O)c1cc(=O)c2ccccc2o1	u	-4.2%	-12.7	1.1
NC(=O)Cn1cc(C(=O)C(=O)N2CCOCC2)c2ccccc21	7.1%	0.1%	-5.4	-3.2
Nn1c(-c2ccccc2Cl)nnc1-c1ccccc1Cl	-30.6%	-16.9%	+	31.8*
CCN(CC)CC(C)CNC(=O)CN1C(=O)CSc2ccc(S(=O)(=O)N3CCOCC3)cc21 (centres undefined)	8.5%	0.6%	-13.4	-6.3
SMILES	SARS PLpro yeast	NS1 inh	Shiga toxin inh	Cycloheximide cs
COc1ccc(N)cc1-n1c(C)ccc1C	-1.3%	10.4%	36.6*	25.1*
Cc1ccccc1-c1noc(N)c1C#N	-0.1%	-12.3%	-1.7	3.3
COC(=O)CCCNC(=O)c1ccc(OS(=O)(=O)c2cc([N+](=O)[O-])ccc2C)cc1	-0.3%	x	x	x
CC(=O)Nc1ccc(NC(=O)CSc2nc3nc(C)cc(C)c3c(=O)[nH]2)cc1	x	-2.1%	-1.9	-10.0
COCCNC(=O)/C(C#N)=C/c1cn(CC(=O)NCc2ccco2)c2ccccc12	-2.6%	x	-3.1	-2.9
CC1Cc2ccccc2N1C(=O)CCn1c(=O)sc2ccccc21 (centres undefined)	0.1%	-11.2%	58.6	12.3*
COc1cc(-c2nnc(-c3ccco3)o2)ccc1OCc1ccccc1	-62.2%	-56.4%	58.7*	38.7*
O=C(c1cc(-c2ccc(Cl)c(Cl)c2)on1)N1CCCC1	-6.7%	-9.4%	35.6*	21.0*
O=C(Cc1ccsc1)Nc1ccc(S(=O)(=O)C(F)F)cc1	-2.4%	x	48.8*	23.2*
CC(C)(C)C(=O)NC(=S)NNC(=O)c1sc2ccccc2c1Cl	-93.3%	-14.8%	26.3	47.6*
Cc1ccc(N/N=C(\C#N)C(=N)N2CCOCC2)cc1	-20.8%	4.5%	+	56.2*

Screening data (PubChem)
